Sampled rows, rich in hits. Any-hit rate of the full collection: about 1.4%.
AmpC detergent – inhibitors of E. coli AmpC beta-lactamase with detergent; AmpC hydrolysis of nitrocefin, absorbance 480 nm, 0.01% Triton; Potency, µM (doses to about 114 µM), inactives show top-dose activity change, negative = inhibition, usual class: inhibitors; hit rate 0.041% among 370,000;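 note: 0% = no-compound wells and -100% = no-enzyme wells; nearly all actives have a fitted effect of over 25% in size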
Target sequence (P00811 whole entry, looked up): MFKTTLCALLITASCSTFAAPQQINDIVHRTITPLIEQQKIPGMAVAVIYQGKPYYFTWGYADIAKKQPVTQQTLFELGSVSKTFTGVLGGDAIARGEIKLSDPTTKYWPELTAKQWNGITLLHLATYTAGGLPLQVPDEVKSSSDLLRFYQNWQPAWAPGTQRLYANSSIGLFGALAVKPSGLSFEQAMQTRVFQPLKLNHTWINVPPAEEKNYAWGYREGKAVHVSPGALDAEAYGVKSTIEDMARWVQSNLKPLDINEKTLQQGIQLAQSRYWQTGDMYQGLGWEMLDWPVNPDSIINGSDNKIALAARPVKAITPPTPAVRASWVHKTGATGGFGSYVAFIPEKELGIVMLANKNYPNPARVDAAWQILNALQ
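20 mM phosphate pH 7.0 + 0.01% (detergent screen) or 0.0001% Triton X-100; 5.3 nM AmpC reagent; cpd preinc 15 min RT; nitrocefin (800 uM stock) to start; A480 q20 s × 4 min; Activity was normalised to no-enzyme and no-compound control wells.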
TbPYK inhibitor – blocks Trypanosoma brucei pyruvate kinase. Q57TT1. hit rate 0.12% among 410,000. TbPYK enzyme, Kinase-Glo Plus ATP luminescence, 45 min. Potency, µM (series often up to 76.8 µM), for inactives: at the top dose activity, negative = inhibition, hits mostly inhibitors; note: nearly all actives have a fitted effect of over 50% in size
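Luminescent Kinase-Glo Plus end-point after 45 min room-temperature reaction of T. brucei pyruvate kinase started with 130 uM ADP (final). Buffer TEA 50 mM pH 7.2 with KCl, MgCl2, BSA, Tween-20; titration-based qHTS with fitted concentration-effect curves.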
RE007 growth inh – less growth of the S. pombe RE007 Vpr strain; S. pombe RE007 Vpr strain, BacTiter-Glo ATP luminescence, 24 h; Potency, µM (highest dose often 92.2 µM), for inactives: top-dose activity change, negative = less growth, most hits filed as inhibitors; hit rate 0.21% among 360,000; active = well fitted falling curve with a large enough effect; inconclusive = small, poorly fitted or top-dose-only effect; inactive = no such curve, though single readings can be large or run the other way; note: nearly all actives have a fitted effect of over 50% in size
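Fission yeast RE007 carrying one integrated HIV-1 vpr copy, seeded at OD 0.01 in PMG+AL medium with 23 nL pinned compound. Grown 24 h at 30 degrees; viability read by BacTiter-Glo luminescence after 5 min.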
AmpC no deterg – AmpC beta-lactamase inhibition without detergent | P00811 | AmpC nitrocefin hydrolysis, absorbance 480 nm, 0.0001% Triton | Potency, µM (doses to about 57.1 µM), inactives show top-dose activity change, negative = inhibition, actives largely listed as inhibitors | hit rate 0.52% among 330,000;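 note: plate controls were no compound for no effect and no enzyme for full effect; nearly all actives have a fitted effect of over 20% in size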
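AmpC (5.3 nM in the dispensed reagent) in 20 mM phosphate pH 7.0 with 0.01% (detergent screen) or 0.0001% Triton X-100 was preincubated with compounds for 15 min at room temperature. Nitrocefin was then added from an 800 uM solution, and hydrolysis was followed at 480 nm.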
LmPK inh – blocks Leishmania mexicana pyruvate kinase activity. purified LmPK, Kinase-Glo ATP luminescence, 1 h. Q27686. Potency, µM (doses to about 57.5 µM), inactives show at the highest dose activity change, negative = inhibition, hits mostly inhibitors. AID 1721. hit rate 0.37% among 290,000
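Kinase-Glo luminescence read after 1 h RT reaction of 0.1 nM LmPK with 0.5 mM PEP and 0.1 mM ADP. Activity scaled between uninhibited and enzyme-free controls.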
Giardia FBPA inh-1 – Giardia lamblia aldolase inhibition; A8B2U2; purified Giardia FBPA; Potency, µM (series often up to 59.6 µM), for the others: at the highest dose activity, negative = inhibition, hits mostly inhibitors; hit rate 0.71% among 290,000; AID 2451; note: nearly all actives have a fitted effect of over 55% in size
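Giardia FBPA (40 nM reagent) was preincubated 10 min at RT with compound (up to 57.5 uM final), then substrate plus GAPDH/TPI/NAD/arsenate coupling system with diaphorase/resazurin was added; resorufin fluorescence (525/598 nm) was read after 20 min.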
Giardia growth – blocks growth of Giardia lamblia trophozoites. shares compounds with Giardia FBPA inh-1. Giardia lamblia trophozoite growth inhibition. Potency, µM (highest dose often 57.5 µM), for the others: at the highest dose activity change, negative = inhibition, hits mostly inhibitors. hit rate 5% among 1,500;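 note: trophozoites exposed to compound for 48 h at 37 °C; nearly all actives have a fitted effect of over 70% in size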
Mammalian tox – counter-screen for Giardia aldolase inhibitors: mammalian cell toxicity; AID 2786; mammalian cell viability counter-screen, qHTS; shares compounds with Giardia FBPA inh-1; Potency, µM (series often up to 57.5 µM), for inactives: top-dose viability change, negative = toxicity, actives largely listed as inhibitors; hit rate 4% among 1,500;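 note: Chinese hamster ovary cells used as mammalian cytotoxicity surrogate; viability measured as cellular ATP by luminescence; compound exposure lasted 48 h before reading; nearly all actives have a fitted effect of over 60% in size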
Giardia FBPA inh-2 – confirmation of Giardia fructose-bisphosphate aldolase inhibitors. shares compounds with Giardia FBPA inh-1. purified Giardia aldolase enzyme activity, qHTS. Potency, µM (top dose mostly 57.5 µM), for the others: at the highest dose activity change, negative = inhibition, usual class: inhibitors. hit rate 5% among 1,500; note: nearly all actives have a fitted effect of over 45% in size
Rabbit aldolase – selectivity test for Giardia aldolase inhibitors: rabbit aldolase. hit rate 4% among 1,500. Rabbit muscle FBPA enzyme inhibition, selectivity counter-screen. AID 2794. shares compounds with Giardia FBPA inh-1. Potency, µM (highest dose often 57.5 µM), for inactives: at the highest dose activity, negative = inhibition, hits mostly inhibitors; note: nearly all actives have a fitted effect of over 60% in size
Target sequence (P00883 whole entry, looked up): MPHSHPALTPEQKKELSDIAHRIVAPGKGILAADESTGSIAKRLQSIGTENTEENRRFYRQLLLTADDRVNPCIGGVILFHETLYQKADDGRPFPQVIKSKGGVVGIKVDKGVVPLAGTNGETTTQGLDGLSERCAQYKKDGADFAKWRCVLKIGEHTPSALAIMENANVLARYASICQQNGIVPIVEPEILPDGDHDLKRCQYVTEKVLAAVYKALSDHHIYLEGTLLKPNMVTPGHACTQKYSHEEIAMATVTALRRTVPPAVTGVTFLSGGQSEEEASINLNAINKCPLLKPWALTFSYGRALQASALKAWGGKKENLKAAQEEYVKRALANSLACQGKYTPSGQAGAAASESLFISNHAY
GAPDH coupling – counter-screen for Giardia aldolase inhibitors: GAPDH coupling enzyme | shares compounds with Giardia FBPA inh-1 | hit rate 6% among 1,500 | GAPDH coupling enzyme counterscreen, biochemical, qHTS | Potency, µM (series often up to 57.5 µM), inactives show at the top dose activity change, negative = inhibition, usual class: inhibitors; note: nearly all actives have a fitted effect of over 55% in size
The depositor's hits bear a star; ? = inconclusive; / = not tested or not shown; [ ] = another dose, or the depositor's remark. Unless noted, calls come from the whole dose curve; as a rule, active = well fitted curve in the direction sought with a large enough effect; inconclusive = small, poorly fitted or top-dose-only effect, or another doubt; inactive = no such curve, though single readings can be large; an effect the other way counts as inactive or inconclusive. Unless noted, % is set by controls: 0 for no effect and ±100 for the full control effect; potency is the fitted concentration of half-maximal effect.

SMILES	AmpC detergent	TbPYK inhibitor	RE007 growth inh	AmpC no deterg	LmPK inh	Giardia FBPA inh-1	Giardia growth	Mammalian tox	Giardia FBPA inh-2	Rabbit aldolase	GAPDH coupling
N#CCCN(Cc1ccccc1)C(=S)NC(=O)c1ccccc1	-5.7%	?	10.5%	-17.2%	?	15.8µM*	20.0%	5.2%	4.7%	6.8%	6.0%
O=C(CSc1nc2ncccc2[nH]1)Nc1c(F)cc(F)cc1Br	-14.8%	-1.6%	11.1%	-28.2%	8.3%	25.1µM*	-18.4%	7.4%	4.3%	4.8%	21.6%
COc1cc(CNc2ccc(N3CCCC3)cc2)cc(Cl)c1OC	8.0%	?	-13.6%	-10.7%	-7.5%	1.77µM*	-29.6%	-27.2%	17.8µM*	31.6µM*	?
O=C(O)c1ncn(Cc2ccc(Br)cc2)c1C(=O)O	0.6%	11.9%	5.0%	-12.4%	-0.1%	14.1µM*	-19.6%	1.2%	21.2%	21.7%	24.8%
N#C/C(=C1/SC[C@@H](c2ccc(Cl)cc2Cl)S1)n1ccnc1	/	5.9%	/	/	/	/	/	/	/	/	/
CCN(CC)S(=O)(=O)c1ccc(C(=O)NC(=S)N(CCC#N)Cc2cccnc2)cc1	1.2%	?	-5.3%	-16.4%	-10.4%	12.6µM*	?	4.6%	4.3%	5.3%	9.9%
COc1ccc(N2C(=O)/C(=C/c3cccs3)C(=O)NC2=S)cc1	0.9%	?	23.8%	-35.4%	14.8%	-6.2%	/	/	/	/	/
COC(=O)c1cnc(NNS(=O)(=O)c2ccc(Cl)cc2)nc1C(F)(F)F	-2.7%	-16.9%	1.7%	-10.2%	1.5%	15.8µM*	-2.9%	-7.0%	-5.9%	1.7%	4.2%
C=CCNC(=S)Nc1ccccc1-c1nnc2n1CCCCC2	-8.7%	-17.9%	0.8%	-3.6%	7.0%	12.6µM*	10.2%[10.4 µM]	-2.1%	0.5%	3.5%	18.5%
O=C(Nc1ccc(Br)cc1F)N1CCC2(CC1)Oc1ccccc1C(=O)N2Cc1ccccc1F	22.7%	-3.8%	/	/	/	/	/	/	/	/	/
FC(F)(F)Oc1ccc(Nc2nc3ccccc3o2)cc1	-20.6%	-8.7%	-23.8%	-25.2%	0.6%	-8.4%	/	/	/	/	/
Cc1ccc(-n2nc3c(=S)[nH]nc(C)c3c2C)cc1	-11.9%	-5.6%	-6.4%	-10.4%	6.5%	25.1µM*	-4.8%	-3.6%	5.4%	9.2%	16.2%
Cc1cc(C)n(CCCO)c(=O)c1C#N	?	-6.7%	7.5%	-13.9%	1.9%	2.1%	/	/	/	/	/
CCCCOc1ccc(OC(=O)c2sc3ncn(Cc4cccc(F)c4)c(=O)c3c2C)cc1	5.0%	2.9%	/	/	/	/	/	/	/	/	/
COc1cc2c(cc1/C=C/C(=O)O)OC(C)C2 (stereo not drawn)	-13.2%	4.6%	12.0%	-8.4%	3.2%	8.1%	/	/	/	/	/
CCOC(=O)c1c(NC(=O)Cc2ccccc2)sc2c1CCN(CC)C2	?	-6.2%	-0.4%	113.5%	-4.1%	?	/	/	/	/	/
COc1ccc(CNC(=O)CN(C)Cc2ccc(C(C)(C)C)cc2)cc1	-1.1%	6.9%	-2.7%	86.5%	-12.1%	22.4µM*	-10.2%[10.4 µM]	-5.8%	-5.3%	-5.3%	-0.3%
CN(C)S(=O)(=O)c1cccc(C(=O)NC(=S)N(CCC#N)Cc2cccnc2)c1	-7.0%	-13.4%	12.3%	-26.5%	0.2%	5.61µM*	6.2%[38.3 µM]	-6.1%	4.3%	1.6%	-6.1%
C/C(=N\Nc1ccc2nncn2n1)c1ccccn1	-3.7%	-7.8%	25.4%	-5.9%	-10.0%	7.92µM*	?	?	-0.9%	4.5%	?
NS(=O)(=O)c1ccc(NC(=S)NCc2ccc(Cl)cc2)cc1	-5.4%	-28.7%	-12.7%	-39.8%	1.0%	15.8µM*	-8.3%[10.4 µM]	-9.1%	-6.1%	2.3%	8.8%
O=C(CS)Nc1ccccc1	/	3.4%	/	/	/	/	/	/	/	/	/
O=C(O)CCCCCN1C(=O)/C(=C\c2ccc(-c3ccc(Cl)cc3)o2)SC1=S	0.5%	-3.3%	20.0%	-21.8%	-6.5%	15.8µM*	10.9%[10.4 µM]	4.2%	-4.0%	3.1%	14.8%
S=C(NCc1ccccc1)Nc1nccs1	?	-16.1%	-7.5%	-33.3%	-1.3%	12.6µM*	-17.7%	-23.0%	1.1%	11.8%	-17.7%
Cn1cc(Br)c(C(=O)NC(=S)Nc2ccc(S(N)(=O)=O)cc2)n1	-4.2%	-8.5%	-10.9%	-22.9%	-7.9%	15.8µM*	-26.0%	9.6%	2.8%	8.7%	11.9%
CCCC(=O)O[C@]1(C(=O)COC(=O)CC)[C@@H](C)C[C@H]2[C@@H]3CCC4=CC(=O)C=C[C@@]4(C)[C@@]3(F)[C@H](O)C[C@@]21C	/	5.7%	/	/	/	/	/	/	/	/	/

Compound activity deposited in PubChem BioAssay by National Center for Advancing Translational Sciences (NCATS).
